We go through 56 compounds from PubChem BioAssay AID463173 (ICCB-Longwood Screening Facility, Harvard Medical School, 2010).

Among all 52,000 compounds or so, about 4,300 (8.3%) were called active. No stated cut-off is given here; in the data, active means survival mostly below about 52% (no sharp cut-off); inactive means mostly above about 56%. Only a selection was taken, and actives are over-represented in it overall.

The experiment has as its system DeltatarO mutant. Kind of experiment: growth inhibition of S. aureus wild type versus tarO mutant, primary screen, teichoic acid synthesis inhibitors, RN4220, OD600 (AID 463173). Conditions: OD600, 18 h, active compounds read low, screened at 18.75 µg/mL (by protocol).
Regarding `Cc1ccc2c(c1)N(C(=O)N1CCC(C(=O)NC3CCCCCC3)CC1)CC(C)O2` (stereo unspecified), the survival is 72% (inactive).

As for `COc1ccc(OC)c(NC(=O)c2nc(S(=O)(=O)Cc3ccc(F)cc3)ncc2Cl)c1`, the survival was -5% (active).

As to `Cc1ccc2nc(-c3c[nH]c4ccccc34)c(Nc3ccccc3C)n2c1`, the survival is 96% (inactive).

Regarding `CC1CCN(c2oc(-c3ccc(COc4ccccc4)o3)nc2C#N)CC1`, the survival is 51% (inactive).

As to `CC(=O)N1CCc2cc(Br)cc(S(=O)(=O)CCC(=O)NCCc3ccc(Cl)cc3)c21`, the survival was 44% (active).

Regarding `On1ccc2c(Br)cncc21`, the survival was 94% (inactive).

Regarding `COc1ccc(C2=C(C)C(=O)N(Cc3ccc(C(=O)NC(C)c4ccccc4)cc3)S2(=O)=O)cc1` (stereo unspecified), the survival is 91% (inactive).

As to `Cc1ccc(NS(=O)(=O)c2ccc3c(c2)CCCN3C(=O)C2CCC2)c(C)c1`, the survival was 85% (inactive).

Regarding `CC(NC(=O)c1ccc2c(c1)CCN2S(=O)(=O)c1ccc(Cl)cc1)c1ccccc1` (stereo unspecified), the survival was 67% (inactive).

`Cc1ccc(C)c(N2CCN(c3nc4ccc(Cl)cc4n4cnnc34)CC2)c1`: the survival was 89% (inactive).

Take `COc1ccc(NC(=O)C2Cc3ccccc3N2C(=O)c2ccccc2)c(OC)c1` (stereo unspecified): the survival is 80% (inactive).

For the compound `O=C1CN(C(=O)Cc2ccc(F)cc2)C(c2ccccc2)c2cc(Cl)ccc2N1` (stereo unspecified), the survival is 127% (inactive).

For the compound `COc1ccc(-c2noc(CSc3nnc(C)n3-c3ccc(OC)cc3)n2)cc1`, the survival is 77% (inactive).

With `COCCCNC(=O)C(=O)Nc1c2c(nn1-c1cccc(Cl)c1)CSC2`, the survival was 79% (inactive).

As for `CCOC(=O)c1oc2ccc(S(=O)(=O)n3nc(-c4cc(OC)c(OC)c(OC)c4)cc3N)cc2c1C`, the survival was 73% (inactive).

Turning to `O=C(NCC(c1cccs1)S(=O)(=O)c1ccccc1)c1ccc(C(F)(F)F)cc1` (stereo unspecified), the survival is 90% (inactive).

For the compound `COc1ccc(NCc2nc3ccccc3n2CCOc2ccc(C)cc2)cc1`, the survival is 17% (active).

Consider `Cc1cc(C)cc(-n2c(SCC(=O)Nc3nnc(C)s3)nc3c([nH]c4ccccc43)c2=O)c1`, for which the survival was 68% (inactive).

In the case of `CCOC(=O)c1cnc2cc(C(F)(F)F)ccc2c1Nc1ccc(F)cc1F`, the survival was 2% (active).

On to `CCOc1ccc(C(=O)Nc2cc(-c3nc4ccccc4s3)ccc2OC)cc1`, for which the survival is 187% (inactive).

As for `CCSc1nc(-c2cccc(Cl)c2)nc2c1Cc1c(CO)cnc(C)c1O2`, the survival is 116% (inactive).

In the case of `CCNC(=O)c1nn(-c2ccccc2C)nc1CO`, the survival was 106% (inactive).

In the case of `Cc1nc2sc(C)c(C)n2c(=O)c1S(=O)(=O)N1CCN(c2ccccc2F)CC1`, the survival is 68% (inactive).

Take `CC(C)(C)C(=O)CNS(=O)(=O)c1ccc(S(=O)(=O)NC2CCCCC2)cc1`: the survival is 79% (inactive).

On to `CCC1CN(C(=O)NCc2ccc(F)cc2)c2cc(Cl)ccc2O1` (stereo unspecified), for which the survival was 39% (active).

`CCOC(=O)c1ccc(NC(=O)c2ccc3c(c2)CCN3S(=O)(=O)c2ccc(Cl)cc2)cc1`: the survival was 64% (inactive).

`Fc1ccccc1N1CCN(c2c3c(nc4nncn24)CCC3)CC1`: the survival is 81% (inactive).

Take `COc1cc(-c2nc(-c3cccc(Cl)c3)c(-c3ccccc3)[nH]2)cc(OC)c1OC`: the survival is 126% (inactive).

As for `Cc1ccc(CCNC(=O)C2CC(=O)N(CCc3ccc(C)cc3)C2)cc1` (stereo unspecified), the survival was 101% (inactive).

As for `COc1cc(C(=O)N(Cc2ccc(C(C)C)cc2)C2CCS(=O)(=O)C2)cc(OC)c1OC` (stereo unspecified), the survival is 46% (active).

Turning to `O=C(Nc1cc(F)ccc1F)C1COc2ccccc2C1` (stereo unspecified), the survival is 69% (inactive).

With `O=S(=O)(Nc1ccc(-c2ccc(N3CCCC3)nn2)cc1)c1ccc(Br)cc1`, the survival was 94% (inactive).

For `Cc1ccccc1NS(=O)(=O)c1ccc(Br)s1`, the survival is 109% (inactive).

With `Cc1cccc(C)c1OCCn1c(C2CC(=O)N(c3cccc(Cl)c3)C2)nc2ccccc21` (stereo unspecified), the survival is 57% (inactive).

Take `O=C(Cc1ccc(Cl)cc1)Nc1ccc2oc(-c3ccccc3F)nc2c1`: the survival is 118% (inactive).

On to `COc1ccc(NC(=O)CSc2nc(-c3ccccc3)cc(-c3cc(OC)c(OC)c(OC)c3)c2C#N)c(OC)c1`, for which the survival was 54% (inactive).

With `CSc1ncc(C(=O)N2CCN(c3cccc(C(F)(F)F)c3)CC2)c(C)n1`, the survival was 69% (inactive).

As to `Cc1ccc(C)c(N2CCN(S(=O)(=O)c3ccc4[nH]c5c(c4c3)CCCC5)CC2)c1`, the survival was -2% (active).

With `Cc1ccccc1NC(=O)c1ccc2[nH]c(C)c(C)c2c1`, the survival was 123% (inactive).

Consider `Cc1cccc(C2CC(=O)Nc3cc4c(cc32)OCO4)c1` (stereo unspecified), for which the survival is 77% (inactive).

Regarding `COc1ccc(S(=O)(=O)N2CCC(c3nnnn3-c3ccccc3)CC2)cc1OC`, the survival was 80% (inactive).

`COc1ccc(C(=O)N(Cc2ccco2)Cc2ccco2)cc1`: the survival was 58% (inactive).

`Fc1cccc(Cl)c1CNc1n[nH]c(-c2ccco2)n1`: the survival was 76% (inactive).

`O=C(NCCc1ccccc1)c1ccc2c(c1)N(Cc1ccc(F)cc1)C(=O)CS2`: the survival was 74% (inactive).

Take `CCOC(=O)c1ccc(NC(=O)c2nsc3ccccc23)cc1`: the survival is 60% (inactive).

For the compound `CCc1ccccc1NC(=O)Cn1nc(C(F)(F)F)c2c1CCC2`, the survival was 75% (inactive).

As for `COc1ccc(N2CCN(c3ncnc4c3nnn4C)CC2)cc1`, the survival was 0% (active).

On to `CCCOc1ccc(C(=O)Nc2cc(-c3nc4cc(C)cc(C)c4o3)ccc2C)cc1`, for which the survival was 85% (inactive).

For `Cc1ccc(Cl)cc1-n1c(CCC(=O)O)ccc1-c1cccs1`, the survival was 38% (active).

In the case of `COc1cccc(N2CCN(C(=O)c3cnc4c(-c5ccccc5)c(C)nn4c3C)CC2)c1`, the survival was 87% (inactive).

In the case of `CCC(C)NC(=O)c1cc(-c2cccc(OC)c2)on1` (stereo unspecified), the survival is 32% (active).

Take `CC(NC(=O)CN(c1ccc(Cl)cc1Cl)S(=O)(=O)c1ccccc1)c1ccccc1` (stereo unspecified): the survival is 37% (active).

With `CCOc1ccc(Nc2nc3ccccc3c3nnc(CC)n23)cc1`, the survival was 62% (inactive).

With `O=C(O)c1c2c(nc3ccc(F)cc13)CCCC2`, the survival is 89% (inactive).

Turning to `Cc1cccc(C)c1-n1ncc(C(=O)NCCCN2CCCCC2)c1C1CCN(C(=O)OC(C)(C)C)CC1`, the survival was 89% (inactive).

As to `COc1cccc(CNC(=O)CCC(=O)N2CC3CCCN3c3ccccc32)c1` (stereo unspecified), the survival is 66% (inactive).
